Growth data for 13 compounds are collected here from PubChem BioAssay (NCI).

The panel holds about 83,000 compounds, 20% with a hit somewhere; the sample as a whole holds those more often.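 Treatment: one concentration, 48 hours, 96-well format. Scoring: percent growth, with anything below 10 considered active.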 Calls of active or inactive are those of the source.

This test concerns CCRF-CEM leukemia. Description: NCI-60 one-dose screen, 48 h (100 = growth as untreated, 0 = no growth, -100 = all killed). The conditions noted are these: 10 µM unless noted.
As to `NNc1nnc2nc(Nc3ccccc3)nc(Nc3ccc(S(N)(=O)=O)cc3)n12`, the growth was 92.5% (inactive).
For the compound `Brc1ccc2[nH]cc(-c3nn4cc(-c5nccs5)nc4s3)c2c1`, the growth is 17.1% (inactive).
Regarding `Nn1c(=O)n(-c2cccc(C(F)(F)F)c2)c(=O)c2cc(-c3ccc(F)cc3F)ccc21`, the growth is 13.3% (inactive).
On to `CN(C)CCNc1ccc2ncc(C#Cc3cncc(C(=O)Nc4ccc(CN5CCN(C)CC5)c(C(F)(F)F)c4)c3)n2n1`, for which the growth was 5.95% (active).
Then `O=S(=O)(Oc1ccc(-c2cn3ccoc3n2)cc1)C1CCCCC1`, with 87.2% (inactive); and `O=C(N/N=C\c1ccc([N+](=O)[O-])cc1)c1ccc2nc(-c3ccc(Br)cc3)[nH]c2c1`, with 10.6% (inactive).
Then `Cc1ccsc1[C@H]1c2[nH]c3ccccc3c2C[C@H]2C(=O)N(CCCCCCC(=O)NO)CC(=O)N12`, with 26.5% (inactive); and `Cc1ccc(N2CCN(C3=C(Cl)C(=O)c4ncccc4C3=O)CC2)cc1`, with 5.41% (active); and `N#Cc1cccc(-c2cc(-c3ccc4c(c3)OCCO4)[nH]n2)c1`, with 14.2% (inactive).
As for `COc1cc2cc(Oc3ccc(NC(=O)c4cc(C(F)(F)F)cc(C(F)(F)F)c4)cc3)c(C)nc2cc1OCCN1CCOCC1`, the figure is 45% (inactive); as for `N#C/C(=N\Nc1ccc(F)cc1)C(=O)Nc1cc(-c2ccccc2)nn1-c1ccccc1`, 15.7% (inactive); as for `CN(C)CCCOc1ccc(C(=C(c2ccccc2)C2CCCC2)c2ccc(OCCCN(C)C)cc2)cc1`, -35.2% (active).
On to `NC(=O)c1ncn2c(=O)n(CCF)nnc12`, for which the growth was 28.5% (inactive).
